For assay [1], the target named is Calcium and integrin-binding protein 1 (Homo sapiens) (UniProt Q99828). Description: Primary qHTS for Identification of Calcium Integrin Binding Protein 1 (CIB1) Competitor (AID 1508620).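 Note: GST tagged CIB1 binding a fluorescein labelled alphaIIb integrin peptide tracer; top concentration of the series differs between compounds.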 The gist of the method:
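Fluorescence polarization competition: GST-tagged CIB1 (1 uM final) preincubated with compound 15 min at room temperature, then FITC-labelled alphaIIb peptide (100 nM final) added. After 15 min at room temperature, polarization read at Ex 480/Em 540.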

The nature of assay [2]: Primary qHTS for small molecule stabilizers of the endoplasmic reticulum resident proteome: Secreted ER Calcium Modulated Protein (SERCaMP) assay (AID 1508630). The gist of the method: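 GLuc-SERCaMP-expressing SH-SY5Y cells, pretreated 16 h with compound, are challenged with thapsigargin to empty ER calcium stores; after 4 h, coelenterazine is added directly to the medium and luminescence is imaged.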

A short description of assay [3]: Primary qHTS for inhibitors of nuclear receptor binding SET domain protein 2 (NSD2) in an isogenic RCH-ACV NSD2 p.E1099K mutant (9B) (AID 1645876). Note: nearly all actives have a fitted effect of over 70% in size. Note: potency is the fitted concentration of half-maximal effect.
Assay [4] is described as follows: Primary qHTS for inhibitors of nuclear receptor binding SET domain protein 2 (NSD2) in an RCH-ACV wild type WT cells (2C) (AID 1645877). Note: nearly all actives have a fitted effect of over 70% in size. Note: potency is the fitted concentration of half-maximal effect. For orientation: Quantitative high-throughput screening tests each substance at several concentrations.
The target in assay [5] is Cytochrome P450 2C9 (Homo sapiens) (UniProt P11712). As to the kind of experiment: Cytochrome P450 family 2 subfamily C member 9 (CYP2C9) small molecule antagonists: luciferase biochemical (cell-free) qHTS assay (AID 1645842; active = well fitted curve in the direction sought with a large enough effect in the repeat runs; an effect the other way counts as inactive or inconclusive; note: potency is the fitted concentration of half-maximal effect; nearly all actives have a fitted effect of over 55% in size). Put shortly:
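Luminescence, after 20 min with luciferin detection reagent, reflected CYP2C9 turnover during a 1 h NADPH-driven reaction at 37C. Enzyme-substrate mix contained 0.4% bovine serum albumin and was preincubated with compound 10 min at room temperature.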

The target of assay [6] is N-terminal Xaa-Pro-Lys N-methyltransferase 1 (Homo sapiens) (UniProt Q9BV86). Description: Confirmatory qHTS for Inhibitors of N-terminal methyltransferase 1 (NTMT1): MTaseGlo Assay (AID 1645874). Note: nearly all actives have a fitted effect of over 65% in size. Note: potency is the fitted concentration of half-maximal effect. Put shortly: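 Luminescent MTase-Glo read-out of SAH. 125 nM NTMT1, 100 uM SAM, 1 uM SPKRIA substrate, 30 min RT reaction after 15 min compound preincubation. Normalized to no-enzyme and DMSO controls; Hill fit.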
Sequence of N-terminal Xaa-Pro-Lys N-methyltransferase 1 (Homo sapiens) (Q9BV86 whole entry, looked up): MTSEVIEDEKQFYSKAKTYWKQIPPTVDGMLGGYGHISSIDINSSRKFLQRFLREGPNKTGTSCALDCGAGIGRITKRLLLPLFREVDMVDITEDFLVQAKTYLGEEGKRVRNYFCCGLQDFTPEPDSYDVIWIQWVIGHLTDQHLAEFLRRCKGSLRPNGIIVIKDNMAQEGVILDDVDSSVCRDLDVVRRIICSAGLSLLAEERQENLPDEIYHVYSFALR

Assay [7] concerns the target Cytochrome P450 3A4 (Homo sapiens) (UniProt P08684). As to the kind of experiment: Cytochrome P450 family 3 subfamily A member 4 (CYP3A4) small molecule antagonists: luciferase qHTS assay (AID 1645841; active = well fitted curve in the direction sought with a large enough effect in the repeat runs; an effect the other way counts as inactive or inconclusive; note: nearly all actives have a fitted effect of over 45% in size). Put shortly:
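P450-Glo CYP3A4 enzyme with proluciferin substrate preincubated 10 min with compound at room temperature, then NADPH regeneration 1 h. Luciferin detection reagent added for 20 min; luminescence recorded. Ketoconazole positive control.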

For assay [8], the target named is Cytochrome P450 2D6 (Homo sapiens) (UniProt P10635). As to the kind of experiment: Cytochrome P450 family 2 subfamily D member 6 (CYP2D6) small molecule antagonists: luciferase biochemical (cell-free) qHTS assay (AID 1645840; active = well fitted curve in the direction sought with a large enough effect in the repeat runs; an effect the other way counts as inactive or inconclusive; note: nearly all actives have a fitted effect of over 55% in size; note: potency is the fitted concentration of half-maximal effect). The gist of the method: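 P450-Glo luminescent screen: recombinant CYP2D6 enzyme–proluciferin substrate mix preincubated with compound 10 min at room temperature, then NADPH regeneration added for 1 h at room temperature. Detection reagent added for 20 min; luciferin light read as relative luminescence units.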
Sequence of Cytochrome P450 2D6 (Homo sapiens) (P10635 whole entry, looked up): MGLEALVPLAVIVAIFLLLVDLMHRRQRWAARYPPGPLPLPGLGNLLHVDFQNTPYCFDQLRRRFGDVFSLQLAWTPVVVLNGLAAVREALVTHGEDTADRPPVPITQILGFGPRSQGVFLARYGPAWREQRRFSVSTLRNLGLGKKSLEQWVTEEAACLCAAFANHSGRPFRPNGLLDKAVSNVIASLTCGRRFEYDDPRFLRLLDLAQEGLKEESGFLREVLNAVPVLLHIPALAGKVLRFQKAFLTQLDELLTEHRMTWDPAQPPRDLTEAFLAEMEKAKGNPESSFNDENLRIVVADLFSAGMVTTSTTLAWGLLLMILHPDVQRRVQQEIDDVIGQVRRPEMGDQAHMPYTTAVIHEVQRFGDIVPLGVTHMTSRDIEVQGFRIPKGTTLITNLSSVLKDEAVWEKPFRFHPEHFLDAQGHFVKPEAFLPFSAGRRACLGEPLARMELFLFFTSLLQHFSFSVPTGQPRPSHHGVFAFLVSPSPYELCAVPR

The structures appear in SMILES notation. Values joined by “and” are separate entries in the source; they are usually repeats but may differ in a detail not shown here. Equal entries are not always repeated. Inconclusive results are not listed. A number with no mark means an inactive call. Active and inactive are the calls of the source. Unless noted, calls come from the whole dose curve; as a rule, active = well fitted curve in the direction sought with a large enough effect; inconclusive = small, poorly fitted or top-dose-only effect, or another doubt; inactive = no such curve, though single readings can be large; an effect the other way counts as inactive or inconclusive.

Sequence of Calcium and integrin-binding protein 1 (Homo sapiens) (Q99828 whole entry, looked up): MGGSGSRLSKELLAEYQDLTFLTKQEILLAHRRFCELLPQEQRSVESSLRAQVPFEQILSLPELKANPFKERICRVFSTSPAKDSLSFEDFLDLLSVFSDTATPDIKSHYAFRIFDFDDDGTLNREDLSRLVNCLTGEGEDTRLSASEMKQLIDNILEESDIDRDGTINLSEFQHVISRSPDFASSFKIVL
Sequence of Cytochrome P450 2C9 (Homo sapiens) (P11712 whole entry, looked up): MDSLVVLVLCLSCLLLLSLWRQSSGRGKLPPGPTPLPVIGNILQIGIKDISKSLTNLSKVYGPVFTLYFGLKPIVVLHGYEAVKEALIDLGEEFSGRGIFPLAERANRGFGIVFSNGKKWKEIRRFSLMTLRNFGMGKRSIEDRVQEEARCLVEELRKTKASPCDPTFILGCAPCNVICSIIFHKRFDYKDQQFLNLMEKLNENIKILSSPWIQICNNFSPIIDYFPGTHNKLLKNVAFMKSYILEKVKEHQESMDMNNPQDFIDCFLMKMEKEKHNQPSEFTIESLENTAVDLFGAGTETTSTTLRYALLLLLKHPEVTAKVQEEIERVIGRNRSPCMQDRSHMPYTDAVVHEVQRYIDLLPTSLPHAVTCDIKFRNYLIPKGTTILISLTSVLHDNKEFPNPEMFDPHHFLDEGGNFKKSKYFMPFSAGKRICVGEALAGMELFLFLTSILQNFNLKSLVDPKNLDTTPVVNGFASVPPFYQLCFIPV
Sequence of Cytochrome P450 3A4 (Homo sapiens) (P08684 whole entry, looked up): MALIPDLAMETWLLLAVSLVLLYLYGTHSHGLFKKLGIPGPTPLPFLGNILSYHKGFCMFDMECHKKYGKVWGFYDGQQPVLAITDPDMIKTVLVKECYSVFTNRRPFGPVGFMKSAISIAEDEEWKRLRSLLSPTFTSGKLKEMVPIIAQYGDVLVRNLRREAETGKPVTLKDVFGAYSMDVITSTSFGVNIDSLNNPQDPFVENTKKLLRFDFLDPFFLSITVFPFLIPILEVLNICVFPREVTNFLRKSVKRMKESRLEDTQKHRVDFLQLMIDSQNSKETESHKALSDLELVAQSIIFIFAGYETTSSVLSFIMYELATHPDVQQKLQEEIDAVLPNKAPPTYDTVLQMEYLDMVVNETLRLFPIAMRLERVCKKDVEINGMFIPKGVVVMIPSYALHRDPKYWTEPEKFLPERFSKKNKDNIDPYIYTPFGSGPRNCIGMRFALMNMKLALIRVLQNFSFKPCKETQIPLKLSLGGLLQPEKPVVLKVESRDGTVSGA

On to `O=C1CCC[C@@H]2[C@H]3CCC[N+]4([O-])CCC[C@@H](CN12)[C@@H]34` (some centres undefined), for which the outcome in assay [1] was inactive. The Potency entry in assay [2], in assay [3] and in assay [4] was “inactive” each time.
As to `CC(O)C1C(=O)N2C(C(=O)O)=C(SC3CNC(C(=O)N(C)C)C3)C(C)C12` (centres undefined), the result in assay [1] was inactive. For the same compound, the Potency entry in assay [2], in assay [3] and in assay [4] was “inactive” each time.
For `CNC(=O)CN1CCC(Oc2cc3c(Nc4cccc(Cl)c4F)ncnc3cc2OC)CC1`, the outcome in assay [1] was inactive. Moreover, the Potency result in assay [2] is “inactive”. The Potency is 9.52 µM (active) in assay [5]; 16.3 µM (active) and 18.6 µM (active) in assay [3]; 18.6 µM (active) in assay [4].
Regarding `CNc1nccc(-c2cccnc2Oc2cc(C(=O)Nc3cccc(C(F)(F)F)c3)ccc2C)n1`, the outcome in assay [1] was inactive. In addition, in assay [2], the Potency entry was “inactive”. The Potency in assay [5] was 3.01 µM (active); in assay [3], 2.58 µM (active) and 3.72 µM (active); in assay [4] it was 4.09 µM (active).
`C=C1C(=CC=C2CCC[C@]3(C)[C@@H]([C@H](C)C=C[C@H](C)C(C)C)CC[C@@H]23)C[C@@H](O)C[C@@H]1O`: the result in assay [1] was inactive. The Potency result in assay [2], in assay [3] and in assay [4] was “inactive” throughout. The Potency in assay [5] is 9.52 µM (active).
In the case of `O=C(CCCCCCNC(=O)c1cnc(N(c2ccccc2)c2ccccc2)nc1)NO`, in assay [1], the result was inactive. For the same compound, the Potency result in assay [2] is “inactive”. Moreover, the Potency in assay [3] is 728 nM (active) and 2.95 µM (active); in assay [4], 365 nM (active) and 2.09 µM (active).
On to `COc1cccc(-c2ccc(NC(=O)C3=C(C(=O)O)CCC3)c(F)c2)c1`, for which, in assay [1], the outcome was inactive. The Potency entry in assay [2] is “inactive”. Moreover, the Potency in assay [5] is 21.3 µM (active) and 26.8 µM (active); in assay [3], 5.78 µM (active) and 2.95 µM (active); in assay [4], 6.49 µM (active) and 3.72 µM (active).
Consider `COCCn1c2c([n+](Cc3cnccn3)c1C)C(=O)c1ccccc1C2=O`, for which, in assay [1], the outcome was inactive. For the same compound, in assay [2], the Potency entry is “inactive”. In addition, the Potency in assay [3] is 4.2 nM (active); in assay [4], 0.0059 µM (active).
As to `O=C(Nc1cc(C(F)(F)F)cc(C(F)(F)F)c1)c1cc(Cl)ccc1O`, the result in assay [1] was inactive. For the same compound, the Potency result in assay [2] is “inactive”. In addition, the Potency in assay [3] was 3.25 µM (active) and 2.63 µM (active); in assay [4], 2.3 µM (active) and 2.95 µM (active).
Regarding `Cc1cc(N2CCOCC2)cc2[nH]c(-c3c(NC[C@@H](O)c4cccc(Cl)c4)cc[nH]c3=O)nc12`, the result in assay [1] was inactive. The Potency result in assay [2] and in assay [6] was “inactive” each time. Moreover, the values for the Potency in assay [3] and in assay [4] were 1660 nM (active) and 2.35 µM (active), respectively.
In the case of `COc1cc2c(Oc3ccc(NC(=O)C4(C(=O)Nc5ccc(F)cc5)CC4)cc3F)ccnc2cc1OCCCN1CCOCC1`, in assay [1], the outcome was inactive. In addition, in assay [2], the Potency entry was “inactive”. Also, the Potency was 3.01 µM (active) in assay [5]; 515 nM (active) and 1.32 µM (active) in assay [3]; 365 nM (active) and 833 nM (active) in assay [4].
Consider `CN[C@H]1CCc2cc(OC)c(OC)c(OC)c2-c2ccc(OC)c(=O)cc21`, for which the outcome in assay [1] was inactive. Also, the Potency entry in assay [2] was “inactive”. For the same compound, the Potency in assay [3] is 105 nM (active); in assay [4], 0.118 µM (active).
Turning to `COc1cc(-c2nn(C3CCC(N4CCN(C(C)=O)CC4)CC3)c3ncnc(N)c23)ccc1NC(=O)c1cc2ccccc2n1C` (centres undefined), the result in assay [1] was inactive. Besides, the Potency result in assay [2] is “inactive”. Moreover, the Potency is 3.01 µM (active) in assay [5]; 183 nM (active) and 590 nM (active) in assay [3]; 258 nM (active) and 1.05 µM (active) in assay [4].
In the case of `COc1cc2c(Oc3ccc4[nH]c(C)cc4c3F)ncnc2cc1OCCCN1CCCC1`, in assay [1], the result was inactive. The Potency result in assay [2] is “inactive”. For the same compound, the Potency was 4.59 µM (active) and 6.61 µM (active) in assay [3]; 7.28 µM (active) and 7.42 µM (active) in assay [4].
In the case of `Cc1nc2cnc3ccc(C#Cc4cccnc4)cc3c2n1-c1ccc(C(C)(C)C#N)cc1`, the outcome in assay [1] was inactive. In assay [2], the Potency result was “inactive”. For the same compound, the Potency in assay [3] is 7.31 µM (active) and 148 nM (active); in assay [4], 8.2 µM (active) and 148 nM (active).
As to `Nc1ccc(S(=O)(=O)Nc2ncccn2)cc1`, in assay [7], the call was inactive.
`COc1ccc(-c2cc3c(C)nc(N)nc3n(C3CCC(OCCO)CC3)c2=O)cn1` (centres undefined): the Potency entry in assay [6] was “inactive”.
For `O=C(O)c1ccc2c(c1)nc(Nc1cccc(Cl)c1)c1ccncc12`, the Potency in assay [6] was 28.2 µM (active).
With `Clc1cccc(-n2nnnc2NCc2ccccc2Oc2ccccn2)c1Cl`, the Potency in assay [8] was 5.35 µM (active).
For `CCOC(=O)C1=C(C)NC2=C(C(=O)CC(C)(C)C2)C1c1ccc(-c2ccccc2)cc1` (centres undefined), the Potency result in assay [8] was “inactive”.
For `O=C(NCCCNc1nc(Nc2cccc(NC(=O)N3CCCC3)c2)ncc1I)c1cccs1`, the Potency in assay [6] was 6.76 µM (active).
As to `Fc1cc(-c2cccc3ncc(-c4cnn(C5CCNCC5)c4)nc23)cc(F)c1CN1CCOCC1`, the Potency in assay [6] was 39.8 µM (active).
